mHTT-CaM PPI inh – mutant huntingtin-calmodulin interaction inhibitors – biochemical, AlphaScreen, primary screen; 3.6% of 190,000 active; inhibition, % at 15 µM; AlphaScreen His-mHTT/GST-CaM binding, luminescence;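 further: 0% = both proteins with DMSO and 100% = one protein alone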
Pf apPOL block – Pf-apPOL inhibitors, biochemical, fluorescence; Recombinant Pf-apPOL, molecular beacon fluorescence, 1.5 h; 0.25% of 210,000 active; Plasmodium falciparum apicoplast DNA polymerase (apPOL); inhibition, % at 10 µM
Active calls of the source: *; i = inactive; · = not tested or not shown; ! = a repeat was not active. In the library only some 3.5% were active in any assay of this set; here they are far more common. No stated cut-off is given here; in the data, active means inhibition above about 50%; inactive means the rest.

SMILES | mHTT-CaM PPI inh | Pf apPOL block
COc1cc(-c2nc3n(n2)C(c2ccccc2)C2=C(CCCC2=O)N3)cc(OC)c1OC (stereo not given) | 52* | -3
Cc1ccc(C)c(NC(=O)Nc2ccc3c(c2)CCN3S(C)(=O)=O)c1 | 3 | -3
CN1CCN(c2nc(N3CCCC3)nc3c2CN(Cc2cccs2)CC3)CC1 | 28 | -2
COC(=O)c1cc(Nc2ccccc2OC)c2cccc(OC)c2n1 | 0 | 0
O=C(O)CCCCn1c(SCC(=O)c2ccc(Cl)cc2)nc2ccsc2c1=O | 13 | 0
O=C1CCN(CCc2ccccc2)CCN1CCSc1ccc(Br)cc1 | 53* | -9
CC(C)c1ccc(NCCC(=O)c2ccc([N+](=O)[O-])cc2)cc1 | 56* | -1
O=C1CCC[C@@H]2[C@H](Cc3ccccc3)[C@@H](O)C[C@@H]3CCN1[C@@H]32 | 1 | -9
Cn1nc(C(=O)N2CC3CC2CC3NC(=O)c2cccs2)c2ccccc21 (stereo not given) | 3 | 3
COc1cccc(-n2nc(C(=O)N(C)c3ccc(Cl)cc3)c3ccccc3c2=O)c1 | 22 | -9
COc1ccc(C2(CNC(=O)Cc3cccs3)CCOCC2)cc1 | -11 | -6
CCC(=O)NC(c1ccc(OC)c(OC)c1)c1cc([N+](=O)[O-])c2cccnc2c1O (stereo not given) | 100* | 20
Clc1cccc(C2Nc3cccc4cccc(c34)N2)c1 | 82* | ·
O=c1ccc(S(=O)(=O)N2CCCC2)cn1Cc1ccccc1 | -4 | -1
O=C1CCCC2=C1C(c1ccc(Cl)cc1Cl)n1c(nc3ccccc31)N2 (stereo not given) | -1 | -1
CCN(CC)C(=O)CC[C@H]1CC[C@]2(CCCN(S(=O)(=O)c3ccccc3)C2)O1 | 98* | -6
Cc1ccc(-c2csc(/C(C#N)=C/c3ccc(O)cc3)n2)cc1 | 32 | -5
CC(=O)c1ccc(NC(=O)/C(=C/c2cccc([N+](=O)[O-])c2)NC(=O)c2ccco2)cc1 | 21 | -6
COc1ccc(CN2CCCC2c2cc(C)on2)cc1OC (stereo not given) | 6 | 4
COc1cccc(CNC(=O)CCn2c(=O)[nH]c3ccsc3c2=O)c1 | 4 | -2
FC(F)(F)c1cccc(-n2nnnc2-c2nc3ccccc3[nH]2)c1 | -20 | -6
CN(C)CCN(C(=O)CCc1ccccc1)c1nc2c(Cl)cccc2s1 | 62* | 2
CC1CCC2(CC1)N=C(c1ccccc1)C(=O)N2CC(=O)Nc1ccc(F)cc1 (stereo not given) | 58* | -4
Cc1ccc(S(=O)(=O)CC(SC#N)c2ccccc2)cc1 (stereo not given) | -12 | -5
Cn1nccc1C(=O)NC1CC(=O)N(c2ccc3c(c2)OCO3)C1 (stereo not given) | -9 | -1
SMILES | mHTT-CaM PPI inh | Pf apPOL block
Cc1cc(C)c(C)c(S(=O)(=O)N2CCCC2c2nc(-c3cccc(Cl)c3)no2)c1C (stereo not given) | -7 | -3
CCN(CC)C1=C(n2nnc3ccccc32)C(=O)c2ccccc2C1=O | 27 | -6
COc1ccc(-c2cc(C(=O)Nc3ncccc3Cl)c3ccccc3n2)cc1OC | 11 | -4
CCCn1ncc(N2CCC(C(=O)NCC3CCCO3)CC2)cc1=O (stereo not given) | -5 | 1
Cc1ccc(C(=O)C2=C(O)C(=O)N(c3ncccn3)C2c2ccc([N+](=O)[O-])cc2)o1 (stereo not given) | 28 | -14
CCOc1ccc(Sc2cc(C(=O)NCCN3CCOCC3)c3ccccc3n2)cc1 | 19 | -20
CCC(=O)N1CCN(S(=O)(=O)c2ccc(C)cc2)C1c1ccc(OC)cc1 (stereo not given) | 9 | -13
COc1ccccc1NC(=O)C1=C(C)Nc2nc3ccccc3n2C1c1cccc([N+](=O)[O-])c1 (stereo not given) | 1 | -10
COc1cc(OC)c(OC)cc1/C=C1/N=C(c2ccccc2F)OC1=O | 12 | 4
O=C(NCc1ccc(F)cc1Cl)c1ccc2c(c1)NC(=O)C(N1CCCCC1)S2 (stereo not given) | 8 | -14
Cc1cccc(-c2cc3n(n2)CCCN(C(=O)c2cccc(C#N)c2)C3)c1 | 27 | -4
CN(C)c1ccc(/C=C/c2cc(/C=C/c3ccc(N(C)C)cc3)[n+]3nn(C)nc3n2)cc1 | 100* | 0
CC1(C)CC(=O)C2=C(C1)Nc1ccccc1NC2c1ccccc1 (stereo not given) | -2 | 1
O=C(Nc1ccc([N+](=O)[O-])cc1)N1CCN(c2ccccn2)CC1 | 0 | 2
CC(C)n1cc2cc(C(=O)NCc3ccc(Cl)cc3)sc2c1 | 73* | -1
COC(=O)C1CN(Cc2ccc(C)cc2)CCS(=O)(=O)N1Cc1cn(Cc2ccc(F)cc2)nn1 (stereo not given) | 3 | -7
Cc1ccccc1NS(=O)(=O)c1cccc2cccnc12 | -2 | -8
c1ccc(OCCOc2ccc(-c3cc(C4CCNCC4)[nH]n3)cc2)cc1 | 62* | 8
Cc1ccccc1-c1ccc(CN2C(C(C)C)C(=O)N(Cc3cn(CCC4OCCO4)nn3)CCS2(=O)=O)cc1 (stereo not given) | 71* | -5
COc1ccc(OC)c(C=C2Oc3c(ccc4c3CN(CCN3CCOCC3)CO4)C2=O)c1 | 54* | -5
CN(CCO)CCCCOc1ccc2c(c1)C(=O)c1cc(OCCCCN(C)CCO)ccc1-2 | 60* | -1
c1ccc(C2=NN3C(C2)c2ccccc2OC32CCCC2)cc1 (stereo not given) | 51* | 29
O=C1C(Nc2ccc(Cl)cc2)=C(n2nnc3ccccc32)C(=O)c2ccccc21 | 18 | -3
O=C(O)c1ccc(NCc2ccc3c(c2)OCO3)cc1 | -3 | 5
CCOc1cc(C2C3=C(CCCC3=O)NC3=C2C(=O)CCC3)ccc1OCc1cccc(F)c1 | 75* | -30
SMILES | mHTT-CaM PPI inh | Pf apPOL block
Cc1cc(Cl)ccc1NC(=O)N1CC2CC(NS(=O)(=O)c3cccnc3)C1C2 (stereo not given) | 4 | -4
O=c1ccc(-c2ccc(F)cc2)nn1CCc1nc(-c2ccccc2Cl)no1 | -6 | -5
Cn1cccc1/C=N/NC(=O)c1cccs1 | i | ·
Cc1cccc(C(=O)N2CCN(C(C(=O)N3CCCCC3)C3CCCC3)CC2)c1 (stereo not given) | -5 | -4
CC(C)(C)OC(=O)N1CCC(CNS(=O)(=O)c2ccc3c(c2)OCCO3)CC1 | · | 63*!
COc1ccccc1C=C1Oc2c(ccc3c2CN(Cc2ccccn2)CO3)C1=O | -2 | -35
COc1ccc(NC(=O)C2=C(C)NC(=O)NC2c2ccc(OC)cc2OC)c(OC)c1 (stereo not given) | 73* | 1
COCCOCC(=O)N1c2ccccc2C(C)(c2ccc(Cl)cc2)CC1(C)C (stereo not given) | 34 | -6
C=CCn1c(SCC(=O)O)nnc1-c1ccc([N+](=O)[O-])cc1 | 8 | -5
COCCNC(=O)c1cnn2c(C)c(Cc3cccc(Br)c3)c(C)nc12 | 63* | -9
CN(C)C(=O)C1CCCN(c2nnc3c(Cl)cccn23)C1 (stereo not given) | -6 | -2
CCNC(=O)C1CCN(c2ccc(Br)cc2)C1=O (stereo not given) | -1 | -2
N#Cc1cc2c(N)c(C(=O)Nc3ccccc3Oc3ccccc3)sc2nc1N | 81* | -1
CCn1c(N2CCC(C(=O)NCc3cccs3)CC2)cc(=O)n(C)c1=O | 62* | -3
CCOC(=O)CC[C@@H]1CC[C@]2(CCCN(S(=O)(=O)c3ccccc3)C2)O1 | -4 | -4
CS(=O)(=O)Nc1cccc(NC(=O)Cc2csc(NC(=O)c3cnccn3)n2)c1 | 97* | 20
COc1ccc(C2C(C(=O)Nc3ccccc3)=C(C)Nc3nc(-c4ccccc4)nn32)c(OC)c1 (stereo not given) | 44 | -1
